# According to PubChem BioAssay (NCI):
# The panel holds about 83,000 compounds, 20% with a hit somewhere; the sample as a whole holds those more often.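 A percent growth of 40 corresponds to 60% growth inhibition; 0 means no net growth; -100 means all cells died. Active threshold: below 10.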 Calls of active or inactive are those of the source.
# System: NCI-H460 lung
# Assay: NCI-60 one-dose screen, 48 h (100 = growth as untreated, 0 = no growth, -100 = all killed)
# Details: 10 µM unless noted
# Experimental: Growth inhibition of the NCI-H460 human Non-Small Cell Lung tumor cell line is measured as a screen for anti-cancer activity. Cells are grown in 96 well plates and exposed to the test compound for 48 hours. Compounds are tested at a single concentration, which is 10^-5 M for most compounds. The reported endpoint is percent growth (GI% or GIPRCNT), where numbers from 0 - 100% represent growth inhibition, and numbers from -100% - 0 represent cell death. For example, a value of 40 represents 60% growth inhibition. A value of 0 means no net growth occurred over the course of the experiment. A value of -40 indicates 40% of cells at the beginning of the experiment died by the end of the experiment. A value of -100 means all cells are dead at the end of the experiment.
# NCI-60 Human Tumor Cell Lines Screen was performed using the standard one-dose NCI protocol, which is described in more detail at https://dtp.cancer.gov/discovery_development/nci-60/default.htm.
# Compounds with GIPRCNT values below 10 were considered active. Activity score was based on GIPRCNT using the following formula: […]
# Score is 0 for GIPRCNT values of 100 or above, 50 for GIPRCNT values of 0, and 100 for GIPRCNT values of -100.
row,SMILES,growth
1,O=C(O)c1cn(C2CC2)c2cc(N3CCN(C(=O)CSc4nc(NS(=O)(=O)c5ccccc5)cc(=O)[nH]4)CC3)c(F)cc2c1=O,96.2% (inactive)
2,CCOc1ccc(NC(=O)Nc2cc(C(C)C)ccc2C)cc1,106% (inactive)
3,COc1ccc(C(=O)NC(=O)Nc2ccc3c(c2)NC(=O)/C3=C\c2[nH]c(C)c(C(=O)O)c2C)c(F)c1,69.8% (inactive)
4,CC(C)[C@@H]1NC(=O)[C@]2(C)CSC(=N2)c2ccnc(c2)CNC(=O)C[C@@H](/C=C/CCS)OC1=O,9.2% (active)
5,O=C(Nc1ccc(-n2cc(-c3ccncc3)c(-c3ccc(O)c(Cl)c3)n2)cc1)Nc1ccc(Cl)c(C(F)(F)F)c1,-1.85% (active)
6,COc1cc(C(=O)C[n+]2ccccc2)ccc1OC(C)=O,99% (inactive)
7,CCC(CC(C)C)Nc1ccc(NC(CC)CC(C)C)cc1 (stereo not given),94.5% (inactive)
8,CCOC(=O)C1=C(N)Oc2cc(OC)ccc2C1c1ccc(F)c(F)c1 (stereo not given),16.8% (inactive)
9,Cc1ccc(-c2nc3c(N=Nc4ccc(S(N)(=O)=O)cc4)c(N)nn3c(N)c2C#N)cc1,27.9% (inactive)
10,COc1ccc(/C=C/C(=O)c2ccc(Oc3ncnc4ccccc34)cc2)cc1OC,88.4% (inactive)
11,COc1ccc(C(=O)NC(=O)Nc2ccc3c(c2)NC(=O)/C3=C\c2[nH]c(C)c(CCC(=O)O)c2C)c(F)c1,17.1% (inactive)
12,CC(=O)CC/C=C(\C)[C@H](O)[C@H](C)C(=O)O[C@H]1C[C@H](C)C=C2C=C[C@@]3(C)O[C@@H](O)CC(=O)[C@]3(C)[C@H]21,-16.6% (active)
13,Cc1cn(C2CC(N=[N+]=[N-])C(COP(=O)(O)OP(=O)(O)OP(=O)(O)O)O2)c(=O)[nH]c1=O (stereo not given),82.4% (inactive)
14,COC(=O)c1ccc(NC(N)=NCC(C)(C)COc2ccc(C(F)(F)F)cc2)nc1,38.8% (inactive)
15,O=C(COc1ccc(Cl)cc1)N1CCN(Cc2ccc3c(c2)OCO3)CC1,107% (inactive)
16,CCCCOc1nc2ccc(Cl)cc2cc1/C=C/C(=O)/C=C/c1ccc(Cl)cc1,103% (inactive)
17,COc1ccc(NC(=O)COCCOCCNC[C@@H]2C(=O)O[C@H]3[C@H]2CC/C(COC(=O)OC/C2=C/CC[C@@]4(C)O[C@H]4[C@H]4OC(=O)[C@@H](CN(C)C)[C@@H]4CC2)=C\CC[C@@]2(C)O[C@@H]32)c(O)c1C(N)=O,96% (inactive)
18,NS(=O)(=O)c1ccc(Nc2nc(O)c(/C=C3\C=Nc4ccccc43)s2)cc1,98.6% (inactive)
19,CC(NCCC(c1ccccc1)c1ccccc1)c1ccccc1 (stereo not given),11.6% (inactive)
20,O=C1CCC(c2c(O)cc(O)c3c(=O)c(O)c(-c4ccc(O)c(O)c4)oc23)N1 (stereo not given),105% (inactive)

row,SMILES,growth
1,Nc1nc(-c2cc3c(cc2Cl)NC(=O)/C3=C/c2ccccc2)cs1,56.8% (inactive)
2,COc1ccc(-c2cnc(-c3ccc(F)cc3)[nH]2)cc1,103% (inactive)
3,CCOC(=O)c1cnc2c(OC)ccc(OC)c2c1Cl,108% (inactive)
4,CN1C(=O)C2(SCC(C(=O)NCC(=O)OC(C)(C)C)N2C(=O)C2CCCCC2)c2ccccc21 (stereo not given),102% (inactive)
5,NC(=NCCCOc1ccc(F)cc1)Nc1ccc(Cl)c(Cl)c1,74.3% (inactive)
6,Nc1nccc(=S)[nH]1,107% (inactive)
7,CCOC(=O)NNc1nncc2ccccc12,110% (inactive)
8,O=c1nc(N2CCOCC2)oc2c(-c3cccc4ccccc34)cccc12,110% (inactive)
9,COc1ccc(-c2nnc(SCC(=O)N3CCN(c4cc5c(cc4F)c(=O)c(C(=O)O)cn5C4CC4)CC3)o2)cc1OC,104% (inactive)
10,CN(C)CC/C=C1\c2ccccc2Sc2ccc(Cl)cc21,77.2% (inactive)
11,O=C(NOC1OC(CO)C(O)C(O)C1O)Nc1ccccc1 (stereo not given),103% (inactive)
12,O=C(Nc1cccc(-n2ccc3c(NC(=O)c4ccccc4)nccc32)c1)Nc1cc(C(F)(F)F)cc(C(F)(F)F)c1,2.99% (active)
13,COc1cc(CN(c2ccc(Cl)cc2)C2OC(=O)c3ccccc32)cc(OC)c1OC (stereo not given),57.4% (inactive)
14,Nc1ncc(-c2ccc3ncnc(Nc4ccc(F)c(Cl)c4)c3c2)cn1,11.9% (inactive)
15,CC1CCc2cc(F)cc3c(=O)c(C(=O)O)cn1c23 (stereo not given),105% (inactive)
16,Cc1ccccc1C[P+](c1ccccc1)(c1ccccc1)c1ccccc1,21% (inactive)
17,C=C1C(=O)O[C@H]2[C@H]1CC/C(C(=O)NCCOCCOCC(=O)Nc1ccc(OC)c(C(N)=O)c1O)=C\CC[C@@]1(C)O[C@@H]21,106% (inactive)
18,COc1cc(NC(C)CCCN2C(=O)c3ccccc3C2=O)c2nc(C)ccc2c1OC (stereo not given),103% (inactive)
19,O=C(NCCNc1nccc(-c2c(-c3cccc(O)c3)nc3sccn23)n1)c1ccccc1O,57% (inactive)
20,CCCCCCCCCCCCCCCC(=O)NS(=O)(=O)OC[C@H]1O[C@@H](n2cnc3c(N)ncnc32)[C@H](O)[C@@H]1O,-10.1% (active)
